# In paper PMC12136788:
# Changes are numbered by the printed parent chain. Over roughly 5,800 sequences, “enrichment r” has its median near 0.54; the highest 2% begin near 16. What follows is part of a selection rich in the highest values, with near analogues and random picks from the rest.
# B1: chr12:39618871:39619093:-|CDS|ENSG00000173208|unk|total|mutant (ssRNA)
# RNA: GGGAGUUCUACAGUCCGACGAUCUAUUAUGAUGUUCUCCCAAUCUGUGGCUCACUUGUAUUCCAAUCUGACCAAACCUAUUUCCGAUGUAAUGCUGACCUCCUAUACACUCAUUCAAACUGCUACAUCCAGAGGAGCAAGCCCCAACAGAGGAUUGAGCAUCA
# B2: chr8:17753977:17754079:-|CDS|ENSG00000129422|unk|FALSE|bound_elsewhere (ssRNA)
# RNA: GGGAGUUCUACAGUCCGACGAUCAAAAAAGCAGAAAUUCUAAUUAACAAGACACAUAAGCAGCAGUUUAAUAAACUCAUUACUAGCCAGGCUGUGCAUGUUACAACUCAUUCUAAAAAUGCUUCACACAGGGUUCCAAGAACACAACAGAGGAUUGAGCAUCA
# B3: chr1:152032676:152032810:-|CDS|ENSG00000163191|unk|FALSE|unique (ssRNA)
# RNA: GGGAGUUCUACAGUCCGACGAUCGGACCCUGGUGUCCUUGACCGCAUGAUGAAGAAACUGGACACCAACAGUGAUGGUCAGCUAGAUUUCUCAGAAUUUCUUAAUCUGAUUGGUGGCCUAGCUAUGGCUUGCCAUGACUCCUUCAACAGAGGAUUGAGCAUCA
# B4: chr2:27041412:27041530:+|3pUTR|ENSG00000119777|msi1_unk|total|mutant (ssRNA)
# RNA: GGGAGUUCUACAGUCCGACGAUCACUUCAAAAUGCCCAGCCUGCCCCAAAUGCCUCUAAGCCCCUCCCUGUCCCCUCCCUUGCCGUCCUACUUCUUCCAACUUUCCAUUCCCCAUCAUGCUGGGGGUCUUGGUCACAAGGCUCCAACAGAGGAUUGAGCAUCA
# B5: chr11:49981574:49982501:-|CDS|ENSG00000221954|control|control|control (ssRNA)
# RNA: GGGAGUUCUACAGUCCGACGAUCGAACAAUAGCUUGGAGGGGAGGUGUAAAGCCCUCUCCACCUGUAUUUCUCACAUCAUAGUAGUUGUCUUAUUCUUUGUGCCCUGUAUAUUUGUGUAUCUGCGCUCAGUGACCACUCUGCCCAACAGAGGAUUGAGCAUCA
# B6: chr7:157269180:157269282:+|3pUTR|ENSG00000009335|unk|FALSE|unique (ssRNA)
# RNA: GGGAGUUCUACAGUCCGACGAUCAUUUUAGGUUGUUUUAUGUUGAAUGUUCUAUAUCUUAUUAGUUAAUUUGUAUAUUUUAUUAGUAUUUUGGAAAUAGCAUAUCUGAGACUGAAGAGAAAUUGACAAUUCACUUAUUUGUGGCAACAGAGGAUUGAGCAUCA
# B7: chr10:11920118:11920232:-|3pUTR|ENSG00000151461|unk|total|mutant (ssRNA)
# RNA: GGGAGUUCUACAGUCCGACGAUCGCCGUAUAUUCCGUCGGAGAGCACAUCUGUAUGCGACAACUUGAUUACAUCUUUUUUUCCCGCUAUUUUGCAUUUUUUCUUUUACCAUGUUUCAGUUUCUGCAUGCCGAUUUAAAUAAAACAACAGAGGAUUGAGCAUCA
# B8: chr15:83017406:83017507:-|3pUTR|ENSG00000064726|msi1|FALSE|unique (ssRNA)
# RNA: GGGAGUUCUACAGUCCGACGAUCGGCCUAAUAAAAUGCCCAAGAAAAUAUUCAGUGCAUUUAUAGAGAAGGAUAUUUUGUAGUAGUAUAGUAAUGUGUUAUGUAGUACAGUUUUAAAGCUAUAAAUGGAAUUUUGUGUAAAUUCAACAGAGGAUUGAGCAUCA
# B9: chr10:11920118:11920232:-|3pUTR|ENSG00000151461|unk|FALSE|unique (ssRNA)
# RNA: B7 RNA with C25U, C26A, C34U, C35A, C83U, C84A, C129U, C130A
# B10: chr15:83017406:83017507:-|3pUTR|ENSG00000064726|msi1|total|mutant (ssRNA)
# RNA: B8 RNA with U63C, A64C, U80C, A81C, U83C, A84C, U88C, A89C, U103C, A104C
# B11: chr15:34980028:34980129:-|3pUTR|ENSG00000198146|msi1|FALSE|unique (ssRNA)
# RNA: GGGAGUUCUACAGUCCGACGAUCGGUUCUGUUAUUUAAGCCUGUUCUAAGUUUGAUCAAAUGGCAAUGACUAGGUCUAGUUUUAGUUUUUAUUUUUGCAGGAGUCUAUUGCUAAAGAAUUUUAUUUUGAUGCUUGUUAAAUUUCAACAGAGGAUUGAGCAUCA
# B12: chr15:34980028:34980129:-|3pUTR|ENSG00000198146|msi1|total|mutant (ssRNA)
# RNA: B11 RNA with U71C, A72C, U77C, A78C, U83C, A84C
# B13: ENSG00000070961:be:win_5801|3pUTR|ENSG00000070961|bound_else_gene|NA|bound_elsewhere_windowed (ssRNA)
# RNA: GGGAGUUCUACAGUCCGACGAUCGAAAAGGGAAAUGUUUUCAGUUUUCUUUUUUAUUUUGGUUAUGCUUAAAUAUGAAUGUAAUUACCAAAAGAUUUAGAAGUGCAUGUGCUUUGGAGGAUUUGUAUUGAGCUUUUACAGUAUCAACAGAGGAUUGAGCAUCA
# B14: chr12:39553730:39553837:-|3pUTR|ENSG00000173208|unk|FALSE|unique (ssRNA)
# RNA: GGGAGUUCUACAGUCCGACGAUCGAAGUAUGUUAAGCUAAGCACAGAGAAAAAAAGGCAGCAAGACAUGUUUUAUAAGAUUUUAGCAUUAAGGAAGUAUAUGAUCUGACUUUUCAGAAGAAAAUAAACAAAUGCAUUAUGUAACAACAGAGGAUUGAGCAUCA
# B15: ENSG00000070961:be:win_4501|3pUTR|ENSG00000070961|bound_else_gene|NA|bound_elsewhere_windowed (ssRNA)
# RNA: GGGAGUUCUACAGUCCGACGAUCCCUUUUGUUCAGAAUUUAGUAGAUUGUUUAAUGCAGGACAUCAACUACAUAAUGAAAGAUGCUUGAAAUGCUUUUGUUAUUUCAGGCAAAUCAAAUUAAAUCAGACUAUCAAACUACAAGCAACAGAGGAUUGAGCAUCA
# B16: chr11:35231809:35232301:+|3pUTR|ENSG00000026508|msi1|FALSE|unique (ssRNA)
# RNA: GGGAGUUCUACAGUCCGACGAUCACAACACCAAGAAUUGAUUUUGUAGCCAACAUUCAUUCAAUACUGUUAUAUCAGAGGAGUAGGAGAGAGGAAACAUUUGACUUAUCUGGAAAAGCAAAAUGUACUUAAGAAUAAGAAUAACAACAGAGGAUUGAGCAUCA
# B17: ENSG00000114744:stop:overlap|stop_codon|ENSG00000114744|stop_codon|NA|stop_codon (ssRNA)
# RNA: GGGAGUUCUACAGUCCGACGAUCAACAAGCAUUGGAAGAGAUGAAGACAAAUCACUGUAGGAGAGUUGUUCGCAACAUCAAGUAGUACCAGUUUUAAGGUUUUAAUUCAUUUGAAUCACUUAUGAAUUGAUGAUAUACAGCAACAACAGAGGAUUGAGCAUCA
# Target: MSI1 full-length (mouse, UniProt Q61474 1-362)
# Sequence (Q61474 whole entry): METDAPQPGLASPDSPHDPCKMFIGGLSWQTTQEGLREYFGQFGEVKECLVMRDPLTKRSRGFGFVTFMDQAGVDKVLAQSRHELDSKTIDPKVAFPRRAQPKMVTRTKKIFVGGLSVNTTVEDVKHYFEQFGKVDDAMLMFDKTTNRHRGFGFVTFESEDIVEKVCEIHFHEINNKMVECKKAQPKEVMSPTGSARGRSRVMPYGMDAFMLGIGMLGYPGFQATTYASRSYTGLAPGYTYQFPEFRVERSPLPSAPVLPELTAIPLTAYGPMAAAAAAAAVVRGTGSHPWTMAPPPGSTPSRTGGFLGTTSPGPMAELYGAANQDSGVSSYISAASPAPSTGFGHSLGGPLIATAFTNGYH
# Test: nsRBNS (natural sequence RNA bind-n-seq); RBNS binding buffer (assumed for nsRBNS): 25 mM Tris pH 7.5, 150 mM KCl, 3 mM MgCl2, 0.01% Triton X-100, 500 ug/ml BSA, 20 U/ml SUPERase-In, 4 C; UNK is unkempt and MSI1 is Musashi-1; names of the RNAs are library labels; protein concentration not given here; high values mean tight binding
row,Binder,binding signal [enrichment R]
1,B1,0.621
2,B2,2.45
3,B3,0.264
4,B4,0.832
5,B5,2.83
6,B6,12.7
7,B7,0.709
8,B8,44.9
9,B9,23.3
10,B10,0.489
11,B11,77.2
12,B12,0.774
13,B13,1.05
14,B14,2.43
15,B15,0.644
16,B16,0.807
17,B17,16.3
